In paper PMC5540273 (PLoS ONE, 2017):

The compounds below were run on TLK1. Conditions: concentration: 1 μM,replicates: in singlicate; n = 1.
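Further: KINOMEscan kinase panel screen.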

| SMILES | %Inh [%] |
| --- | --- |
| OCCn1cc(-c2cnc3nnn(Cc4ccc5ncccc5c4)c3n2)cn1 | 0 |
| CC(=O)Nc1nc2cnc(Nc3cc(NC(=O)c4cccc(CC(C)(C)C#N)c4)ccc3C)nc2s1 | 0 |
| CCNCC(Cc1ccccc1)NC(=O)c1cc(Br)c(-c2ccnc3[nH]ccc23)s1.Cl.Cl (centres unmarked) [GSK1383280] | 18 |
| N#Cc1cccc(C(=O)NC2CCN(c3ccnc(Nc4ccc(F)cc4)n3)C2)c1 (centres unmarked) [GSK1379708] | 0 |
| CN1CCN(CCCNc2nccc(-c3c(-c4ccc(F)cc4)nn4cc(C(N)=O)ccc34)n2)CC1 [GW622475] | 39 |
| O=C(Nc1n[nH]c2cc(-c3ccco3)ccc12)C1CC1 [SB-737447] | 20 |
| CCOC(=O)N1CCC(n2cnc(-c3ccc(F)cc3)c2-c2ccnc(N)n2)CC1 [SB-219952] | 26 |
| COc1cc2ncn(-c3cc(OCC4CCCCC4)c(C(N)=O)s3)c2cc1OC [GSK204559] | 6 |
| CSc1nccc(-c2c(-c3ccc(F)cc3)ncn2CCCN2CCOCC2)n1.Cl [SB-217146] | 0 |
| CCn1c(-c2nonc2N)nc2cncc(Br)c21 [SB-738004] | 9 |
| Cn1ccc2ncnc(Oc3ccc(NC(=O)Nc4cccc(C(F)(F)F)c4)c(F)c3)c21 | 0 |
| Cc1cccc(-c2nc(Nc3ccncc3)c3sccc3n2)n1 [GW869641] | 0 |
| Cn1cc(-c2cccc3c(N)c(C(N)=O)nnc23)cn1 | 2 |
| CCN1CCN(CCCC(=O)Nc2n[nH]c3nc(-c4ccc(O)cc4)c(Br)cc23)CC1 [SB-731579] | 8 |
| Cn1ccc2ncnc(Oc3ccc(NC(=O)Nc4cc(C(C)(C)C)on4)c(Cl)c3)c21 | 15 |
| Cc1n[nH]c2cc(Nc3ccnc(Nc4cccc(CN5CCOCC5)c4)n3)ccc12 [GW682569] | 9 |
| CS(=O)(=O)c1cccc(CNc2nc(Nc3ccc4c(c3)[C@@H]3C[C@@H]4CNC3=O)ncc2C(F)(F)F)c1 | 18 |
| Cc1ccc(C(=O)Nc2ccc(Oc3ccc4nc(NC(=O)C5CC5)cn4c3)c(F)c2)c(=O)n1-c1ccccc1 | 0 |
| COC(=O)Nc1nc2cc(Oc3ccc(NC(=O)Nc4cc(C(F)(F)F)ccc4Cl)cc3)ccc2[nH]1.Cl [GW697465] | 0 |

| SMILES | %Inh [%] |
| --- | --- |
| CC(C)c1nc(-c2cccc(NS(=O)(=O)c3ccccc3)c2)c(-c2ccnc(Nc3ccc4c(c3)CN(C)CC4)n2)s1 [GSK1649598] | 41 |
| Cn1ccc2ncnc(Oc3ccc(NC(=O)Nc4cccc(C(F)(F)F)c4)c(Cl)c3)c21 | 74 |
| CC(=O)Nc1ccc(-c2cc3ncnc(SCC(=O)O)c3s2)cc1 | 20 |
| C[C@@H](Oc1cc(-n2cnc3cc(-c4cnn(C)c4)ccc32)sc1C(N)=O)c1ccccc1Cl [GSK580432] | 0 |
| CC(C(=O)NC1CCN(c2ccnc(Nc3ccc(F)cc3)n2)C1)c1ccc(Cl)cc1 (centres unmarked) [GSK1379713] | 0 |
| c1ccc(Oc2ccc(Nc3ccnc4ccc(-c5ccccn5)cc34)cc2)cc1 [GW407034] | 0 |
| COc1cc2c(Nc3ccc(NC(=O)c4ccccc4)cc3)ncnc2cc1OCCCN1CCOCC1 [GSK301329] | 0 |
| Nc1nccc(-c2ccc3c(N)n[nH]c3c2)n1 [GSK1034945] | 14 |
| CNC(=O)c1ccccc1Nc1nc(Nc2cccc(CS(C)(=O)=O)c2)ncc1C.O=CO [GSK1520489] | 22 |
| C[C@@H]1CNc2c(sc3ccc4nc(-c5ccncc5)ccc4c23)C(=O)N1 | 0 |
| CCn1c(-c2nonc2N)nc2cncc(CNC3CCNCC3)c21.Cl [SB-747651] | 0 |
| O=C(Nc1cccc(Oc2ccc3nccn3n2)c1)Nc1cccc(C(F)(F)F)c1 | 14 |
| Cc1ccc(Nc2ccnc(Nc3ccc4c(c3)CS(=O)(=O)C4)n2)cc1O.Cl [GW579362] | 30 |
| O=C(Nc1cccc(C(F)(F)F)c1)c1cccc(Oc2ccc3nccn3n2)c1 | 3 |
| NC(=O)c1ccc(-c2cc3ncnc(SCC(=O)O)c3s2)cc1 | 5 |
| COC(=O)c1cccc(NC(=O)NC2CCN(c3ccnc(Nc4cc(OC)c(OC)c(OC)c4)n3)C2)c1 (centres unmarked) [GSK1379767] | 14 |
| Cc1cccc2c(-c3ccncc3)c(-c3ccc(F)cc3)nn12.Cl [GW461487] | 10 |
| CN(c1cccc(CNc2nc(Nc3ccc4c(c3)CC(=O)N4)ncc2C(F)(F)F)c1)S(C)(=O)=O | 16 |

The compounds below were run on TLK2. Conditions: concentration: 1 μM,replicates: in singlicate; n = 1.

| SMILES | %Inh [%] |
| --- | --- |
| OCCn1cc(-c2cnc3nnn(Cc4ccc5ncccc5c4)c3n2)cn1 | 0 |
| CC(=O)Nc1nc2cnc(Nc3cc(NC(=O)c4cccc(CC(C)(C)C#N)c4)ccc3C)nc2s1 | 0 |
| CCNCC(Cc1ccccc1)NC(=O)c1cc(Br)c(-c2ccnc3[nH]ccc23)s1.Cl.Cl (centres unmarked) [GSK1383280] | 16 |
| N#Cc1cccc(C(=O)NC2CCN(c3ccnc(Nc4ccc(F)cc4)n3)C2)c1 (centres unmarked) [GSK1379708] | 0 |
| CN1CCN(CCCNc2nccc(-c3c(-c4ccc(F)cc4)nn4cc(C(N)=O)ccc34)n2)CC1 [GW622475] | 0 |
| O=C(Nc1n[nH]c2cc(-c3ccco3)ccc12)C1CC1 [SB-737447] | 0 |
| CCOC(=O)N1CCC(n2cnc(-c3ccc(F)cc3)c2-c2ccnc(N)n2)CC1 [SB-219952] | 2 |
| COc1cc2ncn(-c3cc(OCC4CCCCC4)c(C(N)=O)s3)c2cc1OC [GSK204559] | 12 |
| CSc1nccc(-c2c(-c3ccc(F)cc3)ncn2CCCN2CCOCC2)n1.Cl [SB-217146] | 15 |
| CCn1c(-c2nonc2N)nc2cncc(Br)c21 [SB-738004] | 6 |
| Cn1ccc2ncnc(Oc3ccc(NC(=O)Nc4cccc(C(F)(F)F)c4)c(F)c3)c21 | 2 |
| Cc1cccc(-c2nc(Nc3ccncc3)c3sccc3n2)n1 [GW869641] | 9 |
| Cn1cc(-c2cccc3c(N)c(C(N)=O)nnc23)cn1 | 0 |
| CCN1CCN(CCCC(=O)Nc2n[nH]c3nc(-c4ccc(O)cc4)c(Br)cc23)CC1 [SB-731579] | 0 |
| Cn1ccc2ncnc(Oc3ccc(NC(=O)Nc4cc(C(C)(C)C)on4)c(Cl)c3)c21 | 0 |
| Cc1n[nH]c2cc(Nc3ccnc(Nc4cccc(CN5CCOCC5)c4)n3)ccc12 [GW682569] | 2 |
| CS(=O)(=O)c1cccc(CNc2nc(Nc3ccc4c(c3)[C@@H]3C[C@@H]4CNC3=O)ncc2C(F)(F)F)c1 | 0 |
| Cc1ccc(C(=O)Nc2ccc(Oc3ccc4nc(NC(=O)C5CC5)cn4c3)c(F)c2)c(=O)n1-c1ccccc1 | 0 |
| COC(=O)Nc1nc2cc(Oc3ccc(NC(=O)Nc4cc(C(F)(F)F)ccc4Cl)cc3)ccc2[nH]1.Cl [GW697465] | 0 |

| SMILES | %Inh [%] |
| --- | --- |
| CC(C)c1nc(-c2cccc(NS(=O)(=O)c3ccccc3)c2)c(-c2ccnc(Nc3ccc4c(c3)CN(C)CC4)n2)s1 [GSK1649598] | 33 |
| Cn1ccc2ncnc(Oc3ccc(NC(=O)Nc4cccc(C(F)(F)F)c4)c(Cl)c3)c21 | 0 |
| CC(=O)Nc1ccc(-c2cc3ncnc(SCC(=O)O)c3s2)cc1 | 8 |
| C[C@@H](Oc1cc(-n2cnc3cc(-c4cnn(C)c4)ccc32)sc1C(N)=O)c1ccccc1Cl [GSK580432] | 0 |
| CC(C(=O)NC1CCN(c2ccnc(Nc3ccc(F)cc3)n2)C1)c1ccc(Cl)cc1 (centres unmarked) [GSK1379713] | 0 |
| c1ccc(Oc2ccc(Nc3ccnc4ccc(-c5ccccn5)cc34)cc2)cc1 [GW407034] | 0 |
| COc1cc2c(Nc3ccc(NC(=O)c4ccccc4)cc3)ncnc2cc1OCCCN1CCOCC1 [GSK301329] | 0 |
| Nc1nccc(-c2ccc3c(N)n[nH]c3c2)n1 [GSK1034945] | 0 |
| CNC(=O)c1ccccc1Nc1nc(Nc2cccc(CS(C)(=O)=O)c2)ncc1C.O=CO [GSK1520489] | 0 |
| C[C@@H]1CNc2c(sc3ccc4nc(-c5ccncc5)ccc4c23)C(=O)N1 | 0 |
| CCn1c(-c2nonc2N)nc2cncc(CNC3CCNCC3)c21.Cl [SB-747651] | 0 |
| O=C(Nc1cccc(Oc2ccc3nccn3n2)c1)Nc1cccc(C(F)(F)F)c1 | 0 |
| Cc1ccc(Nc2ccnc(Nc3ccc4c(c3)CS(=O)(=O)C4)n2)cc1O.Cl [GW579362] | 35 |
| O=C(Nc1cccc(C(F)(F)F)c1)c1cccc(Oc2ccc3nccn3n2)c1 | 0 |
| NC(=O)c1ccc(-c2cc3ncnc(SCC(=O)O)c3s2)cc1 | 0 |
| COC(=O)c1cccc(NC(=O)NC2CCN(c3ccnc(Nc4cc(OC)c(OC)c(OC)c4)n3)C2)c1 (centres unmarked) [GSK1379767] | 15 |
| Cc1cccc2c(-c3ccncc3)c(-c3ccc(F)cc3)nn12.Cl [GW461487] | 2 |
| CN(c1cccc(CNc2nc(Nc3ccc4c(c3)CC(=O)N4)ncc2C(F)(F)F)c1)S(C)(=O)=O | 3 |
